# The supplement of paper PMC10849652
# Targets with a hit are over-represented here; the source holds about 8,800 in all. About 0.5% of all pairs of compound and target were hits. Values without a mark were called inactive.
# Key:
# Test in all cases: log2 fold change, soluble protein after heating vs DMSO (PISA); higher = thermal stabilisation; K562 lysate, 10 uM; active = over 0.2 and 3.5 SD of the protein, either way, in both replicates (recomputed)
# erlotinib = compound: C#Cc1cccc(Nc2ncnc3cc(OCCOC)c(OCCOC)cc23)c1 [erlotinib]
# How it was run: (§1)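 Pellets of K562 cells were dounce-homogenised in PBS pH 7.4 with 1 mM MgCl2, and the crude extract was held at 1 mg/mL protein for a 30 min treatment with 10 μM compound. Aliquots were heated for 3 min over 48°C-58°C and pooled before NP-40 was added to 0.5% at 4°C. The supernatant from 21,000xg for 90 min was quantified by TMTpro 16plex LC-MS/MS with channel sums equalised. Values are reported from duplicates as log-two fold change in thermal stability relative to solvent controls.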
# [1] = compound: C/C(=N\NC(=O)C1=CC(=CC=C1)S(=O)(=O)N2CCOCC2)/C3=C(C=CC(=C3)Cl)O
# How it was run: as §1
# [2] = compound: C1=CC(=CC=C1C2=NC3=C(N2)C=C(C=C3)C(=O)N)OC4=CC=C(C=C4)Cl
# How it was run: as §1
# [3] = compound: C1=CC2=C(C=CC(=C2)/C=C\3/C(=O)NC(=NCC4=CC=CS4)S3)N=C1
# How it was run: as §1
# [4] = compound: C1=CC2=NC=CN=C2C=C1/C=C/3\C(=O)NC(=O)S3
# How it was run: as §1
# [5] = compound: C1=CC=C(C=C1)C2=NC(=C(N2)C3=CC=NC=C3)C4=CC(=C(C=C4)Cl)O
# How it was run: as §1
# [6] = compound: C1=CC=C2C(=C1)C3=NNC4=CC=CC(=C43)C2=O
# How it was run: as §1
# [7] = compound: C1CCN(C1)C(=O)NC2=CC=CC(=C2)NC3=NC=C(C(=N3)NCCC4=CN=CN4)Br
# How it was run: as §1
# [8] = compound: C1CN(CCC1(CC2=CC=C(C=C2)Cl)N)C3=NC=NC4=C3C=CN4
# How it was run: as §1
# IRAK-1-4 Inhibitor I = compound: C1COCCN1CCN2C3=CC=CC=C3N=C2NC(=O)C4=CC(=CC=C4)[N+](=O)[O-] [IRAK-1-4 Inhibitor I]
# How it was run: as §1
# ibrutinib = compound: C=CC(=O)N1CCC[C@@H](n2nc(-c3ccc(Oc4ccccc4)cc3)c3c(N)ncnc32)C1 [ibrutinib]
# How it was run: as §1
# [9] = compound: CC(=O)c1cnc2ccc(-c3cc(Cl)c(O)c(Cl)c3)nc2c1N[C@H]1CC[C@H](CN(C)C)CC1
# How it was run: as §1
# ralimetinib = compound: CC(C)(C)Cn1c(N)nc2ccc(-c3[nH]c(C(C)(C)C)nc3-c3ccc(F)cc3)nc21 [ralimetinib]
# How it was run: as §1
# [10] = compound: CC(C)(O)CC(=O)NCCn1ccc2ncnc(Nc3ccc(Oc4cccc(C(F)(F)F)c4)c(Cl)c3)c21
# How it was run: as §1
# [11] = compound: CC(C)C1=C2N=C(C=C(N2N=C1)NCC3=CC=CC=C3)NCCCCCCN
# How it was run: as §1
# [12] = compound: CC1=C(C(CC(=O)N1)C2=CC=C(C=C2)C(F)(F)F)C(=O)NC3=C(C=C4C(=C3)C=NN4)F
# How it was run: as §1
# [13] = compound: CC1=C(C2=C(C=C1)C(=O)C3=CC=CC=C3N2CCCN)C
# How it was run: as §1
# [14] = compound: CC1=C(C=C(C=C1)NC(=O)C2=CC(=CC=C2)C(C)(C)C#N)NC3=CC4=C(C=C3)N=CN(C4=O)C
# How it was run: as §1
# [15] = compound: CC1=C(C=C(C=C1)NC(=O)C2=CC(=CC=C2)N(C)C)NC(=O)C3=CC=C(C=C3)O
# How it was run: as §1
# [16] = compound: CC1=CC=C(C=C1)SC2=C3C=C(SC3=CN=C2)C(=O)N
# How it was run: as §1
# Chain of UniProt Q9UPW0 (Q9UPW0 whole entry, looked up): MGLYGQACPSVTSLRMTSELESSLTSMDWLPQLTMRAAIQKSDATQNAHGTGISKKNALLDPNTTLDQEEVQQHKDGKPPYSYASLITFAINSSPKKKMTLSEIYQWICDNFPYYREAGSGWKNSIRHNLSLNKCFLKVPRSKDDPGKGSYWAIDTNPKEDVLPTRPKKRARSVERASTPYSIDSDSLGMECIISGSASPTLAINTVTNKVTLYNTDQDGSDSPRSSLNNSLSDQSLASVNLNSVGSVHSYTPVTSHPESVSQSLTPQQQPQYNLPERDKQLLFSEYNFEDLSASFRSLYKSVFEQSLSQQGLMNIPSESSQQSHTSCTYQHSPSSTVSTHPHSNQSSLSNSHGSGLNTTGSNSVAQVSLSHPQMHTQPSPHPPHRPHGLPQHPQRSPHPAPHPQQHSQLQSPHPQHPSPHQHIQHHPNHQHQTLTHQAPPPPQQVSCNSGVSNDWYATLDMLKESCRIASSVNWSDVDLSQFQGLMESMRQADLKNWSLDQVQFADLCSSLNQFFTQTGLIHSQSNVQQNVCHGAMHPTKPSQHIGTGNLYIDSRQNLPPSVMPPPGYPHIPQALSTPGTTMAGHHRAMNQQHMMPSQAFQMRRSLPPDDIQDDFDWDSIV
# Chain of UniProt Q14318 (Q14318 whole entry, looked up): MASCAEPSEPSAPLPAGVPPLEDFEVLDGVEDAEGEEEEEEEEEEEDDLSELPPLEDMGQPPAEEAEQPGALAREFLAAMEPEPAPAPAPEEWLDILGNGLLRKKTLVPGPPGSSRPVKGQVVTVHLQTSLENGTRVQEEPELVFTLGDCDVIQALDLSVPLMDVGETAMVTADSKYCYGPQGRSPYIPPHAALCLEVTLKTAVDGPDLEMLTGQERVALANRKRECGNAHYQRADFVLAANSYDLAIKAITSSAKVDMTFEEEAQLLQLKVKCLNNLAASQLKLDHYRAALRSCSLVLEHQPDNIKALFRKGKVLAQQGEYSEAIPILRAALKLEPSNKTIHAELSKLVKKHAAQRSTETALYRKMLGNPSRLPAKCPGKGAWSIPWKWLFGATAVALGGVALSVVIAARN
# Chain of UniProt Q9Y5Q0 (Q9Y5Q0 whole entry, looked up): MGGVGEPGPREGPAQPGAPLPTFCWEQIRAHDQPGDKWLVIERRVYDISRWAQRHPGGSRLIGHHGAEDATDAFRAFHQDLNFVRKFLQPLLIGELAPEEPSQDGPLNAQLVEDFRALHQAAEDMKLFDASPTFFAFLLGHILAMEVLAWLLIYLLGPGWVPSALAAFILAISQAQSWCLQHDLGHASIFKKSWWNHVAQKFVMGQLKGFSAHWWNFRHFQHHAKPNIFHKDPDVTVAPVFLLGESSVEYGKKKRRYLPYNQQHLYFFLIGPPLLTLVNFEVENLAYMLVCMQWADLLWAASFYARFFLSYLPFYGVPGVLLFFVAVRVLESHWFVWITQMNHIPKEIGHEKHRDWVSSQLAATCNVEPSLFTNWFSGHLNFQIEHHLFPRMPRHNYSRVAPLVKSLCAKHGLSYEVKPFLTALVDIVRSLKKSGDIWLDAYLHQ
# Chain of UniProt P34913 (P34913 whole entry, looked up): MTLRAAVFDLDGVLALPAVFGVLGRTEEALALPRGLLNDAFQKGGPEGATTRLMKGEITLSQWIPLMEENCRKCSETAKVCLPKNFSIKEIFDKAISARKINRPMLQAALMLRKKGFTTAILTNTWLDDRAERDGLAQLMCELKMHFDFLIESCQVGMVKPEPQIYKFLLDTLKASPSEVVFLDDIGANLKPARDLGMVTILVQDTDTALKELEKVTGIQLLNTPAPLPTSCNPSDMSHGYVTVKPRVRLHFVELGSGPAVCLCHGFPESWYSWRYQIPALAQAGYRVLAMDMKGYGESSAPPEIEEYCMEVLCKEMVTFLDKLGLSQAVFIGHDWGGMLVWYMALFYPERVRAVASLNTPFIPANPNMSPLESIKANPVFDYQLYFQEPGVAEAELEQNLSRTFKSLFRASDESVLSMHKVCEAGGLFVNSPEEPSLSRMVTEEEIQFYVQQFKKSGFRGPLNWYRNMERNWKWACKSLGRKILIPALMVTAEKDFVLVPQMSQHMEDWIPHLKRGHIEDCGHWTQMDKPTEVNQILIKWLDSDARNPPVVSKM
# Chain of UniProt Q9H410 (Q9H410 whole entry, looked up): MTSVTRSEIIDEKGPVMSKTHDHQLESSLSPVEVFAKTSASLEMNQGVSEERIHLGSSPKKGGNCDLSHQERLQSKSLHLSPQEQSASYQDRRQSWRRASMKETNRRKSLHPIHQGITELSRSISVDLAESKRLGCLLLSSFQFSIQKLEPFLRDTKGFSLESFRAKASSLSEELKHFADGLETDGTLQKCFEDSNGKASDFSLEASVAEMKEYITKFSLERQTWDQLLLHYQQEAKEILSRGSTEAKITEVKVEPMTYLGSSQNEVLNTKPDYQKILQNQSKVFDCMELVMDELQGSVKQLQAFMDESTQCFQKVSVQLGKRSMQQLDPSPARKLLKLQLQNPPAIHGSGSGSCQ
# Chain of UniProt P06241 (P06241 whole entry, looked up): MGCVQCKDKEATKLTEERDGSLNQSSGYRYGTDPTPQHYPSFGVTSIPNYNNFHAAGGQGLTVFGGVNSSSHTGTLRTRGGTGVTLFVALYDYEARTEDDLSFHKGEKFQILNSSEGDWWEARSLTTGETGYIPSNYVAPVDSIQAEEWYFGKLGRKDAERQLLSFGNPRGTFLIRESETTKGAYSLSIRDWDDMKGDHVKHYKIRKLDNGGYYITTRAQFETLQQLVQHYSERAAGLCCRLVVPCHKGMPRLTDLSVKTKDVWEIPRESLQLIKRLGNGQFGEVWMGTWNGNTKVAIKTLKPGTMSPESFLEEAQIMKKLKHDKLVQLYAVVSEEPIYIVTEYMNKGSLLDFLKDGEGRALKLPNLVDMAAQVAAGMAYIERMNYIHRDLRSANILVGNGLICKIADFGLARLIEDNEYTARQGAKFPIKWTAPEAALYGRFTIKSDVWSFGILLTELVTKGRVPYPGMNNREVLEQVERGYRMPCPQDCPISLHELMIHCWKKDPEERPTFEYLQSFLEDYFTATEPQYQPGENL
# Chain of UniProt Q9NWS6 (Q9NWS6 whole entry, looked up): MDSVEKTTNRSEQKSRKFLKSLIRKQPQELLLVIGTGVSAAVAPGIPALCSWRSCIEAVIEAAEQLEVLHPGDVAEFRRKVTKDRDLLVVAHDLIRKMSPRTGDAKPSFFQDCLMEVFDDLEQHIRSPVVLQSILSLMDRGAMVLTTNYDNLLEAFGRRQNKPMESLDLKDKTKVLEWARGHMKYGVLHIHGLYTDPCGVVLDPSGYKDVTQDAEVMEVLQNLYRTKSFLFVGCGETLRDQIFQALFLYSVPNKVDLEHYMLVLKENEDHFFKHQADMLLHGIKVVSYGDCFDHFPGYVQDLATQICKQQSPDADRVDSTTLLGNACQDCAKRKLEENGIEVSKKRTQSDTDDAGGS
# Chain of UniProt P22830 (P22830 whole entry, looked up): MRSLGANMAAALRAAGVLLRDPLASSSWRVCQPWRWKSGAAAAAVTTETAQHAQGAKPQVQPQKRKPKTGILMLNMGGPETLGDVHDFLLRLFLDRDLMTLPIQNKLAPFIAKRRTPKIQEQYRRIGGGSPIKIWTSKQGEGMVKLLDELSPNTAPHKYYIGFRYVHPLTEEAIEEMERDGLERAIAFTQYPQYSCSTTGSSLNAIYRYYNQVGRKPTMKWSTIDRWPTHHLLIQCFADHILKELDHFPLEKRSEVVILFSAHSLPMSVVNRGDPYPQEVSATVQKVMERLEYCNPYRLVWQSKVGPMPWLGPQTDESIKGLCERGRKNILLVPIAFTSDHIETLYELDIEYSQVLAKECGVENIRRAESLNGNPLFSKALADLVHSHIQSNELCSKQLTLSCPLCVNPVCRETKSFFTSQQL
# Chain of UniProt Q8IV48 (Q8IV48 whole entry, looked up): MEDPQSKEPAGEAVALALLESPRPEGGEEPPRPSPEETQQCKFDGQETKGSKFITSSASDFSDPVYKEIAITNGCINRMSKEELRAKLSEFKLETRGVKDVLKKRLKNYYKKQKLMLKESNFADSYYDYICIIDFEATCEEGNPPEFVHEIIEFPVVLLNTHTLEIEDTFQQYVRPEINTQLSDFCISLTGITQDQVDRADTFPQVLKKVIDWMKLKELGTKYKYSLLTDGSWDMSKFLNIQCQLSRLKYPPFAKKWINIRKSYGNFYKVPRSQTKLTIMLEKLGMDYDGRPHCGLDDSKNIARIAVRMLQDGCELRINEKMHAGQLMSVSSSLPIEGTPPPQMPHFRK
# Chain of UniProt Q9NRY5 (Q9NRY5 whole entry, looked up): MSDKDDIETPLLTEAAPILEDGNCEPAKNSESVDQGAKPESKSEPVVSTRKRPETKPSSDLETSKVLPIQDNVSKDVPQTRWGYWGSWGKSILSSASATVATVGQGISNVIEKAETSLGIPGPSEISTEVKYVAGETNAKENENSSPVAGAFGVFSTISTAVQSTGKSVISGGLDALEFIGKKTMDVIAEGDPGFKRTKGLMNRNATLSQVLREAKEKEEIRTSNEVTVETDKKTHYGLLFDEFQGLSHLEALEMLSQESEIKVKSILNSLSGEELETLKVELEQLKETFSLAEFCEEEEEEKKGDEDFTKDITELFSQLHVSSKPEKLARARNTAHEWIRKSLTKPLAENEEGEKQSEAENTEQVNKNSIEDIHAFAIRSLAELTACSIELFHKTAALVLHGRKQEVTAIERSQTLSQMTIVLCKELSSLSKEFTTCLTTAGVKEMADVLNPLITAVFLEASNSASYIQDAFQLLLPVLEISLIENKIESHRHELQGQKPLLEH
# Chain of UniProt P48507 (P48507 whole entry, looked up): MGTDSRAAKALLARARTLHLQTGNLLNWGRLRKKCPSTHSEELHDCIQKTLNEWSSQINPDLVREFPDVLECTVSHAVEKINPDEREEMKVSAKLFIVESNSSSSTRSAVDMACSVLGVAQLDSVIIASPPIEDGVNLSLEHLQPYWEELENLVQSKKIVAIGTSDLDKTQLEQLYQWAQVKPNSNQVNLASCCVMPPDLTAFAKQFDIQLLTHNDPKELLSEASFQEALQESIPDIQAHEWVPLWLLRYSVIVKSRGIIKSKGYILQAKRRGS
Target,log2 fold change (erlotinib),log2 fold change [1],log2 fold change [2],log2 fold change [3],log2 fold change [4],log2 fold change [5],log2 fold change [6],log2 fold change [7],log2 fold change [8],log2 fold change (IRAK-1-4 Inhibitor I),log2 fold change (ibrutinib),log2 fold change [9],log2 fold change (ralimetinib),log2 fold change [10],log2 fold change [11],log2 fold change [12],log2 fold change [13],log2 fold change [14],log2 fold change [15],log2 fold change [16]
FOXJ3 (UniProt Q9UPW0),0.018,0.085,-0.015,-0.001,0.014,0.032,-0.01,-0.035,-0.013,-0.025,-0.003,0.002,-0.021,-0.08,0.047,-0.026,-0.022,0.071,0.025,0.006
ELAVL1 isoform 2 (UniProt Q15717),0.047,0.008,0.019,0.025,-0.017,0.001,-0.069,-0.027,0.036,-0.051,0.042,-0.034,-0.016,0.039,-0.009,-0.02,-0.026,-0.042,0.028,0.007
EPB41 (UniProt P11171),-0.024,-0.021,-0.068,0.006,-0.005,0,0.014,0.004,0.008,-0.028,0.01,0.026,0.009,0.012,-0.003,-0.001,0.018,-0.023,0.01,0.044
FECH isoform 2 (UniProt P22830),0.101,0.062,-0.321,0.42,-0.014,0.354,0.673,0.183,-0.009,0.644,0.091,0.104,-0.034,0.504,0.327,-0.263,0.287,0.748,0.028,-1.11 (active)
FAM114A2 (UniProt Q9NRY5),-0.039,-0.068,0.141,-0.028,-0.1,-0.052,0.02,-0.045,-0.104,-0.002,-0.016,-0.061,-0.036,-0.11,0.057,0.171,0.06,-0.069,0.005,0.012
ERI1 (UniProt Q8IV48),-0.015,0.073,-0.009,0.019,-0.028,0.134,-0.03,-0.009,-0.036,-0.111,-0.037,0.022,-0.035,0.085,0.084,-0.05,0,-0.033,0.411,0.012
EPHX2 (UniProt P34913),-0.024,0.133,0.156,0.036,-0.023,-0.014,0.014,0.077,-0.002,-0.014,0.051,-0.002,-0.001,-0.02,0.099,0.004,-0.006,0.11,0.06,0.051
GCLM (UniProt P48507),-0.012,0.021,0.006,0.007,0.023,-0.001,-0.034,0.014,0.039,0.016,0.006,-0.009,0.01,-0.047,-0.028,0.006,-0.007,0.024,-0.026,-0.006
FKBP8 isoform 2 (UniProt Q14318),-0.011,0.041,0.012,0.002,-0.005,0.01,0,-0.054,0.001,0.008,0.022,-0.016,0.018,-0.017,0.027,-0.041,0.024,0.034,0.007,-0.053
DSN1 (UniProt Q9H410),-0.021,0.03,0.037,0.014,0.01,-0.025,0.032,-0.034,-0.024,0.002,-0.004,-0.023,0.011,0.001,-0.015,0.024,-0.018,0.017,0.025,-0.011
ECH1 (UniProt Q13011),-0.041,-0.049,-0.022,0.002,-0.022,0.499 (active),0.232,-0.009,0.017,-0.007,-0.035,-0.02,0.064,-0.036,-0.033,0.04,-0.02,-0.017,-0.018,0.013
ERCC4 (UniProt Q92889),-0.008,-0.04,0.033,0.015,-0.021,-0.003,-0.096,-0.006,0.051,0.029,-0.02,0.027,-0.028,0.006,0.059,-0.021,-0.029,0.013,0.025,-0.054
FAM118A (UniProt Q9NWS6),0.03,-0.03,-0.016,0.022,0.029,0.012,-0.006,0.021,0.048,0.051,-0.024,0.01,0.041,-0.052,-0.01,-0.004,-0.052,0.015,0.014,-0.004
FADS3 (UniProt Q9Y5Q0),0.075,-0.355,-0.052,0.118,0.016,-0.072,-0.124,0.109,-0.291,-0.097,0.11,-0.02,-0.123,0.075,-0.051,0.074,-0.49,0.015,0.017,-0.017
FYN (UniProt P06241),-0.028,0.02,0.025,0.028,-0.062,0.058,0.092,0.132,-0.018,-0.145,0.79 (active),0.046,0.09,-0.13,0.003,–,-0.042,-0.069,0.052,0.021
FARSB (UniProt Q9NSD9),-0.004,0.019,-0.007,-0.01,-0.02,0.039,-0.021,-0.004,0.011,-0.027,0.021,-0.013,-0.006,0.016,0.004,-0.023,0.007,0.033,0.008,0.03
